Reference: PubChem BioAssay (Tox21)
Results filed as inconclusive are left out. Active and inactive are the calls of the source. Unless noted, the call rests on the fitted dose curve; in most records, active means well fitted curve in the direction sought with a large enough effect in the repeat runs; inconclusive means weak or mixed curves; inactive means no such curve, though single readings can be large; an effect the other way counts as inactive or inconclusive.

Experiments:
[1] = qHTS assay to identify small molecule antagonists of the estrogen related receptor (ERR) signaling pathway - cell viability counter screen (AID 1224818);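 further: series mostly up to about 46 µM; viability measured after 17.5 h of compound exposure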
Outline: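 Cells carrying the ERR pathway reporter were seeded and incubated for 6 hours before compound addition. After a 17.5-hour exposure at 37 C, live-cell protease activity was measured by CellTiter-Fluor fluorescence following 30 minutes of incubation.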

[2] = qHTS assay to identify small molecule agonists of the estrogen related receptor (ERR) signaling pathway (AID 1224820)
Outline: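 Quantitative HTS of the LOPAC library used NTP ERR reporter cells treated 18 h at 37 C. Signal is luminescence after One-Glo addition and a 30 min room-temperature incubation.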

[3] = test system: estrogen-related receptor alpha (ERRalpha) with PGC-1alpha coactivator, human; assay: qHTS assay to identify small molecule antagonists of the estrogen related receptor signaling pathway with the pleiotropic PPARgamma coactivator (PGC) (AID 1224821; calls by dose curve;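 further: series mostly up to about 46 µM; lower luminescence signal means antagonism of PGC/ERR signalling; nearly all actives have a fitted effect of over 50% in size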)
Outline: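 Quantitative HTS for antagonism: PGC/ERR cells received compounds after 6 h attachment and were incubated 18 h at 37 C, with luminescence (One-Glo) as the endpoint.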

[4] = qHTS assay to identify small molecule antagonists of the estrogen related receptor signaling pathway with the pleiotropic PPARgamma coactivator (PGC) cell viability counter screen (AID 1224822;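 further: series mostly up to about 46 µM; viability read after 17.5 h compound exposure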)
Outline: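 Seed PGC/ERR cells (2,000/well); incubate 6 h at 37 C/5% CO2; pin-transfer compounds in DMSO; incubate 17.5 h at 37 C; add CellTiter-Fluor; after 30 min read fluorescence.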

[5] = qHTS assay to identify small molecule agonists of the estrogen related receptor signaling pathway with the pleiotropic PPARgamma coactivator (PGC) (AID 1224823)
Outline: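 Cell-based luciferase assay in the NTP-supplied PGC/ERR line, 2,000 cells/well; 18 h compound exposure at 37 C, luminescence after One-Glo.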

[6] = qHTS assay to identify small molecule antagonists of the estrogen related receptor (ERR) signaling pathway (AID 1224819;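 further: luminescence from an ERR-driven luciferase reporter measured with One-Glo reagent; series mostly up to about 46 µM; nearly all actives have a fitted effect of over 50% in size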)
Outline: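 Compounds dissolved in DMSO were pin-transferred onto ERR cells that had been plated 6 h earlier, and cells were then incubated 18 h at 37 C; signal was luciferase luminescence via One-Glo.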

Measured: Potency

C[N+](C)(C)CC#CCOC(=O)Nc1cccc(Cl)c1
inactive: [1] | [2] | [3] | [4]

S=C(NC1CCCCC1)N1CCC(c2cnc[nH]2)CC1
not listed: [6]
inactive: all other assays above

N#C/C(=C/c1ccc(O)c(O)c1)C(N)=S
inactive: [1] | [2] | [3] | [4]

CCCN1CCc2cc(O)cc3c2[C@H]1Cc1ccc(O)c(O)c1-3
not listed: [4]
inactive: all other assays above

CN1CCc2cccc(Cl)c2CC1
inactive: [1] | [2] | [3] | [4]

NC(N)=Nc1ccc2[nH]c3c(c2c1)C[C@@]1(O)[C@H]2Cc4ccc(O)c5c4[C@@]1(CCN2CC1CC1)[C@H]3O5
not listed: [4]
inactive: all other assays above

NC(=O)COc1c(F)cc(SCCNS(=O)(=O)c2ccccc2)cc1F
inactive: [1] | [2] | [3] | [4]

C=CCN1CC[C@]23CCCCC2[C@H]1Cc1ccc(O)cc13 (some centres undefined)
not listed: [2]
inactive: all other assays above

CC(N)Cc1c[nH]c2ccc(OCc3cccs3)cc12 (centres undefined)
not listed: [4]
inactive: all other assays above

O=C(O)Cc1cnc[nH]1
inactive: [1] | [2] | [3] | [4]

C[N+](C)(C)CCOC(=O)CBr
not listed: [6]
inactive: all other assays above

CN1CCC(c2c[nH]c3ccc(O)cc23)CC1
not listed: [6]
inactive: all other assays above

CNCCc1ccc(O)c(O)c1
not listed: [6]
inactive: all other assays above

C[C@H](N)CN1CCc2ccc(Br)cc21
inactive: [1] | [3] | [4] | [5]

CN(N=O)c1cc(O)ccc1O
inactive: [1] | [4] | [5]

CN(C(=O)Cc1ccc(Cl)c(Cl)c1)C(CN1CCCC1)c1cccc(OCC(=O)O)c1 (centres undefined)
not listed: [6]
inactive: all other assays above

c1ccc2cc(CC3=NCCN3)ccc2c1
inactive: [1] | [4]

C[N+]1(C)C2CCC1CC(OC(=O)C(CO)c1ccccc1)C2 (centres undefined)
inactive: [1] | [4]

COc1ccc(OC)c(C(O)C(C)N)c1 (centres undefined)
not listed: [6]
inactive: all other assays above

CCS(=O)(=O)Nc1cccc(C(=C2CCCCC2)c2cnc[nH]2)c1
inactive: [1] | [2] | [4] | [5]

C[N+]1(C)C2CC(OC(=O)[C@H](CO)c3ccccc3)CC1C1OC12 (some centres undefined)
inactive: [1] | [4]

CC(C)[C@H]1CN[C@H](C(=O)O)[C@H]1CC(=O)O
not listed: [6]
inactive: all other assays above

O=C(NC1CN2CCC1CC2)c1cc2ccoc2cn1 (centres undefined)
inactive: [1] | [4]

CP(=O)(O)C1=CCNCC1
not listed: [6]
inactive: all other assays above
